An excerpt weighted towards active compounds, which were near 7.3% of everything screened.
KinaseGlo FLuc: Kinase-Glo luciferase inhibition (counter-screen); actives 0.28% (n = 200,000); Potency, µM (titrated, usually from 38.3 µM), for inactives: at the top dose activity change, negative = inhibition, most hits filed as inhibitors; AID 1379; Kinase-Glo luciferase, ATP luminescence, 8 min; further: on the % scale 0 is the no-effect control and ±100 the full control effect; nearly all actives have a fitted effect of over 60% in size
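Compounds were added to a substrate mix at pH 7.2 (50 mM imidazole, 10 uM ATP, within the enzyme's linear range), followed by Kinase-Glo detection reagent; luminescence was measured after 8 minutes at ambient temperature.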
FLuc modulator: firefly luciferase modulation, counter-screen for miR-21 project; purified FLuc, Km substrates, luminescence inhibition; Potency, µM (series often up to 57.5 µM), without a hit: at the highest dose activity change, negative = inhibition, usual class: inhibitors; actives 6.9% (n = 360,000); AID 588342;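 further: plate controls were vehicle for no effect and reference inhibitor for full effect; nearly all actives have a fitted effect of over 55% in size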
Target sequence (P08659 whole entry, looked up): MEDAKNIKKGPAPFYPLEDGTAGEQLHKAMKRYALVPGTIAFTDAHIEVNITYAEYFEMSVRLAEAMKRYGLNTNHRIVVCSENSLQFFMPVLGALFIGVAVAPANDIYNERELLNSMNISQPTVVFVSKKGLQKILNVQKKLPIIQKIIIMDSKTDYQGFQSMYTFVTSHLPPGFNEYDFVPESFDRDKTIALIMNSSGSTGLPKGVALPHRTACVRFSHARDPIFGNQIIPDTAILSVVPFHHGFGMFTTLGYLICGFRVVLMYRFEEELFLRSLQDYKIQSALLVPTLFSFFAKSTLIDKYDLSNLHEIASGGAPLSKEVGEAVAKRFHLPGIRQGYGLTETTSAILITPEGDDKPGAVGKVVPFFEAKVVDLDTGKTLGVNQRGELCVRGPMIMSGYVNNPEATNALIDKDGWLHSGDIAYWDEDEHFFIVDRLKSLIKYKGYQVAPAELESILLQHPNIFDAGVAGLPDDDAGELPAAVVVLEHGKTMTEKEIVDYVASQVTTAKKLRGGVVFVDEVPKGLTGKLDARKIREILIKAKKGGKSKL
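Purified P. pyralis luciferase, 10 nM final, with Km-level 10 uM D-luciferin and 10 uM ATP in 50 mM Tris acetate pH 7.5, 10 mM Mg acetate, 0.01% Tween-20, 0.05% BSA; 6-point qHTS titration about 60 µM downward; luminescence read.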
ELG1 genotox: genotoxicity induction in ELG1-luciferase HEK293T cells | AID 504466 | HEK293T ELG1-luciferase reporter, luminescence, 16 h | Potency, µM (highest dose often 46 µM), inactives show at the highest dose activity change, positive = activation, actives largely listed as activators | actives 1.3% (n = 330,000); further: % of control where 0% means no effect; nearly all actives have a fitted effect of over 60% in size
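Quantitative HTS format in 1536-well plates. HEK293T ELG1-luciferase reporter cells receive test compound and are incubated 16 hr at 37 °C, 5% CO2; ONE-Glo added, 30 min room temperature, then luminescence read.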
SMN2 splice up: enhancers of SMN2 splice variant expression. HEK293 SMN2-luciferase splicing reporter, luminescence, 30-36 h. Potency, µM (doses to about 46.1 µM), inactives show top-dose activity change, positive = activation, hits mostly activators. actives 2.8% (n = 210,000). AID 1458; further: % of control where 0% means no effect; nearly all actives have a fitted effect of over 55% in size
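qHTS luciferase splicing reporter: luminescence rises when SMN2 exon 7 is included in transfected HEK293 cells. Compound exposure lasted 30-36 h at 37C, with 4.5 mM final sodium butyrate as control, followed by a ONE-Glo read.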
Rab9 prom act: Rab9 promoter activation; Huh7 Rab9 promoter-luciferase reporter, luminescence, 24 h; Potency, µM (top dose mostly 9.22 µM), inactives show top-dose activation, negative = inhibition, most hits filed as activators; actives 2.8% (n = 320,000); further: % of control where 0% means no effect; nearly all actives have a fitted effect of over 60% in size
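Stable Rab9-luc Huh7, 1500 cells/well, 2 h settle; cmpd in DMSO, 24 h, 37 °C/5% CO2; luciferase reagent 10 min RT; luminescence.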
NPC1 promoter act: NPC1 promoter activation; Huh7 NPC1 promoter luciferase reporter, 24 h; actives 2.4% (n = 320,000); Potency, µM (series often up to 9.22 µM), for inactives: at the top dose activation, hits mostly activators; further: % of control where 0% means no effect; nearly all actives have a fitted effect of over 60% in size
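Quantitative HTS used a cell-based reporter: Huh7 cells stably bearing the NPC1 promoter upstream of luciferase were treated with compounds for 24 h, and promoter activation was read as luminescence.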
The depositor's hits bear a star; ? = inconclusive; / = no result given; [ ] = dose if it differs, or a comment. The call rests on the fitted dose curve; in most records, active means well fitted curve in the direction sought with a large enough effect; inconclusive means small, poorly fitted or top-dose-only effect, or another doubt; inactive means no such curve, though single readings can be large; an effect the other way counts as inactive or inconclusive. Potency means the concentration at half of the fitted maximal effect.

SMILES	KinaseGlo FLuc	FLuc modulator	ELG1 genotox	SMN2 splice up	Rab9 prom act	NPC1 promoter act
COc1ccccc1N(C)S(=O)(=O)c1ccc(Cl)c(C(=O)NNC(=O)c2ccccc2O)c1	/	16.9µM*	-7.2%	/	-2.0%	11.2%
C[C@H]1Cc2c(-c3ccccc3)nc3c(c2CO1)CN(C(=O)NCc1ccco1)CC3	-3.0%[7.66 µM]	/	/	-5.8%[9.22 µM]	/	/
C=Cc1ccccc1Cl	/	/	/	-1.2%	/	/
COc1cccc(OCc2cc(C(=O)N(C)CCC3CCCCO3)no2)c1 (stereo unspecified)	/	?	11.8%	/	?	?
O=C(/C=C/c1ccc(O)c(O)c1)c1ccccc1O	/	8.49µM*	?	/	-17.7%	-0.4%
CN=C1S/C(=C\c2ccc(SC)cc2)C(=O)N1C	/	12µM*	10.3µM*	/	17.5%	?
COc1ccc2c(c1)CC/C2=N\OC(=O)c1ccccc1C	-18.3%	1.51µM*	?	-0.2%	?	?
O=C(N/N=C/c1ccccc1OCc1ccccc1)c1cccs1	-4.2%	4.26µM*	13.5%	25.9%	-4.1%	8.7%
CC(C)(C)c1ccc(C(=O)Nc2ccc(C=C(C#N)C#N)cc2)cc1	2.4%	4.78µM*	?	?	0.501µM*	?
Cc1cccc(C)c1NC(=O)CN(Cc1ccc(Br)cc1)S(=O)(=O)c1ccccc1	/	-9.9%	/	-15.3%	/	/
COCCc1nn2c(=O)cc(COC(=O)COc3ccccc3C)nc2s1	/	-1.3%	/	/	/	/
C=CCn1c(C)cc(C(=O)COc2nncc3ccccc23)c1C	-2.9%	15.1µM*	10.3µM*	?	?	1.41µM*
C/C=C(\C)c1nnc(NC(=O)c2ccco2)s1	-7.4%	15.1µM*	16.4µM*	12.6µM*	?	?
COc1cc(/C=C(\C#N)C(=O)N2CCc3ccccc32)ccc1O	/	16.9µM*	0.4%	/	-7.4%	-0.6%
CS(=O)(=O)c1ccc2nc(NC(=O)CCNC(=O)c3ccc([N+](=O)[O-])cc3)sc2c1	/	-7.1%	13.9%	/	14.8%	9.0%
CCc1ccc(S(=O)(=O)c2nnn(-c3ccc(F)cc3)c2N)cc1	/	2.0%	/	-37.0%	/	/
N=C(N)S/C=C\C(=O)O	3.4%	/	/	-2.6%	/	/
COc1cccc(Cn2c(=O)c(C)nc3cnc(OCc4ccccc4)nc32)c1	-2.1%	/	/	-16.3%	/	/
O=C(Nc1ccccc1C(F)(F)F)n1ncc2cc(Cl)ccc21	/	-7.9%	/	/	/	/
O=C(Nc1ccc(-c2nc3ccccc3o2)c(O)c1)c1cc(Cl)ccc1Cl	/	?	/	4.8%	/	/
CCOc1c(Cl)cc(Cl)cc1CNCCSc1nnnn1C	/	-9.3%	/	-12.0%	/	/
CCOC(=O)Cc1csc(N)n1	-2.1%	-0.7%	1.1%	-4.4%	10.0%	-0.9%
CC(=O)[C@]1(O)CC[C@@H]2[C@H]3C[C@@H](C)C4=CC(=O)CC[C@@]4(C)C3[C@@H](O)C[C@]21C (stereo partly specified)	-4.8%[7.66 µM]	/	/	5.1%[9.22 µM]	/	/
COC(=O)c1ccc(NC(=O)CN(c2cccc(C(F)(F)F)c2)S(C)(=O)=O)cc1	/	-0.6%	/	-19.9%	/	/
N#C/C(=C\c1ccc(N2CCCC2)c([N+](=O)[O-])c1)c1nc2ccccc2[nH]1	-3.8%	5.36µM*	12.1%	-10.8%	?	?
SMILES	KinaseGlo FLuc	FLuc modulator	ELG1 genotox	SMN2 splice up	Rab9 prom act	NPC1 promoter act
CCc1ccc(C(=O)CSc2ncn[nH]2)cc1	-2.0%	16.9µM*	?	2.4%	?	20.0%
CCOc1ccc(-c2csc(-c3c(N)c(C(=O)c4ccc5c(c4)OCO5)n4ccccc34)n2)cc1	/	-1.2%	/	20.0%	/	/
COc1cc(/C=C2/C(=O)N(c3ccc(C)c(C)c3)N=C2C)cc([N+](=O)[O-])c1O	/	16.9µM*	-0.3%	/	2.8%	-5.9%
Cc1c(C(=O)Nc2cccc3cccnc23)oc2ccccc12	1.3%	-18.4%	17.6%	3.2%	?	25.9%
O=c1oc2ccccc2nc1/C=C(\O)c1ccc(Br)cc1	/	23.9µM*	0.1%	/	11.6%	8.6%
COC(=O)c1ccc(C23CC2(C(NP(=O)(c2ccccc2)c2ccccc2)c2ccccc2)C3)cc1 (stereo unspecified)	-7.5%	/	/	3.3%	/	/
CN(C)c1cccc(C(=O)N/N=C/c2ccccc2F)c1	-11.3%	0.601µM*	1.03µM*	1.41µM*	0.355µM*	0.708µM*
O=C1c2ccccc2-c2nnc(-c3ccccc3)cc21	7.94µM*	0.477µM*	9.3%	?	0.562µM*	1.26µM*
Cc1ccc(N=CC2=C(O)CC(c3ccco3)CC2=O)cc1 (stereo unspecified)	-3.3%	10.7µM*	8.2%	-14.4%	11.4%	0.8%
c1ccc2c(-c3csc(-c4ccncc4)n3)c[nH]c2c1	0.3%	7.57µM*	?	12.6µM*	?	1.0%
COc1cccc(C(=O)N2c3ccc(C)cc3C(C)(c3ccccc3)CC2(C)C)c1 (stereo unspecified)	/	-1.6%	/	-50.9%	/	/
O=c1oc2ccccc2cc1O	-6.1%	/	/	-5.3%	/	/
CC(C)C(=O)NC(=S)Nc1sc2c(c1C(N)=O)CCCC2	-2.0%	9.53µM*	?	?	?	?
Cc1ccccc1NC(=O)n1ncc2cc(Cl)ccc21	/	21.3µM*	5.2%	/	14.2%	9.8%
COc1cc(/C=C2\C(=O)NN(c3ccc(C)cc3)C2=O)cc([N+](=O)[O-])c1O	-5.4%	26.9µM*	1.4%	-8.0%	-3.5%	0.2%
Cc1cccc(N2CCN(C(=O)c3cc4ccc5cccnc5c4[nH]3)CC2C)c1 (stereo unspecified)	/	-12.2%	/	/	/	/
Cc1ccc(-n2cc(C(=O)c3ccccc3O)cn2)cc1	?	0.301µM*	?	-41.7%	?	0.562µM*
CCCCOC(=O)c1ccc(Nc2ncnc3[nH]ncc23)cc1	/	-7.7%	/	/	/	/
COc1cc(NC(=O)Cn2c(C)cc(C)c(C#N)c2=O)cc(OC)c1	/	1.4%	/	/	/	/
O=C(CSc1ncn[nH]1)Nc1nnc(-c2ccccc2)s1	10.2%	21.3µM*	?	7.4%	?	19.3%
COc1ccc(CN2C(=O)CN=C2Nc2cc(C)ccc2C)cc1	0.0%	-0.8%	18.4µM*	-21.4%	29.9%	13.4%
COc1ccccc1C1C(C(=O)c2cc3ccccc3o2)=C(O)C(=O)N1CCN1CCOCC1 (stereo unspecified)	-2.9%	13.5µM*	-1.2%	3.8%	16.3%	-2.4%
COC1CCN(C(=O)C2CCC(=O)N(C3CCCCCC3)C2)CC1 (stereo unspecified)	/	16.9µM*	?	/	?	?

Source: PubChem
